Experimental data published in PubChem BioAssay AID977607 (Broad Institute, 2014).
The whole screen tested about 1,500 compounds, of which about 460 (31%) were called active. Inconclusive results (about 1%) are left out.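 The calls were made as follows: active = curve reaches 40% activation over neutral controls at an AC40 no higher than the top valid tested concentration; inconclusive = no clear call, values can overlap the other calls; inactive = signal moving opposite to the expected increase, and the rest.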 A selection follows. Entries with a potency or affinity are not part of this list.

Assay: GLuc-reported insulin release enhancers, glucose-stimulated beta cells – cell-based, INS-1E, Gaussia luciferase, luminescence, cherry-pick, set 2, dose response (AID 977607);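 also: 0% = median of the plate neutral control wells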
Settings: INS-1E GLuc insulin secretion reporter, 2-3 h, hits give high values; at 35 µM, 100% = signal doubled over neutral wells unless noted

Max activation, inactive:
Cc1cc(C)nc(NC(N)=NCCc2c[nH]c3ccccc23)n1 -23.4% [at 0.046 µM, 100% = signal doubled over neutral wells], COC(=O)C1=C(C)N(Cc2ccc(C(F)(F)F)cc2)C(=NCC2CC2)NC1c1ccccc1 (configuration not stated) -21% [at 3.8 µM, 100% = signal doubled over neutral wells], COc1cc(C(F)(F)F)c(C(=O)NCc2cccc(Cl)c2)cn1 -11.8%, CCN(CC)CCCN=C1N[C@@H](c2ccccc2)C(C(=O)OC)=C(C)N1CC -23.5% [at 3.8 µM, 100% = signal doubled over neutral wells], CCCCN(Cc1nc2ccccc2c(=O)[nH]1)C(=O)c1nn(C)c(=O)c2ccccc12 -30.4% [at 0.0016 µM, 100% = signal doubled over neutral wells], Clc1cc(NC2CCCCC2)ncn1 -22.5% [at 11 µM, 100% = signal doubled over neutral wells], CC(C)c1cc(C(C)C)n2nc(N)nc2n1 24.3%, COCCOC(=O)C1=C(C)NC(=O)N(C(C)=O)C1c1ccc(Cl)cc1 (configuration not stated) -26.3% [at 3.8 µM, 100% = signal doubled over neutral wells], NC1=NC(=O)C(Cc2ccc(F)cc2)S1 (configuration not stated) -13% [at 0.015 µM, 100% = signal doubled over neutral wells], O=C(c1ccccc1F)N1CCCC(N2CCN(Cc3ccc4c(c3)OCO4)CC2)C1 (configuration not stated) -12.4% [at 0.0016 µM, 100% = signal doubled over neutral wells], CCCNC(=O)C1(C)CCN(C(=O)c2cccc(C(F)(F)F)c2)C1 (configuration not stated) -15.8% [at 0.135 µM, 100% = signal doubled over neutral wells], CCCCc1nnc2c(N(C)S(=O)(=O)c3ccccc3)nc3ccccc3n12 -17.8% [at 0.015 µM, 100% = signal doubled over neutral wells], Cc1cccc(N2CCN(C(=O)c3cccn4c(=O)c5c(C)c(C)sc5nc34)CC2)c1C -13.3% [at 0.046 µM, 100% = signal doubled over neutral wells], COC(=O)C1CCN(c2cc(Cl)nc(N)n2)CC1 30.9%, NC(=O)c1cc2cc(Cl)ccc2o/c1=N/NC(=O)c1cccs1 -12.9% [at 0.135 µM, 100% = signal doubled over neutral wells], N#CCCN(Cc1ccccc1)C(=O)c1cccs1 -20.9% [at 11 µM, 100% = signal doubled over neutral wells], CCOC(=O)c1cc(CC)sc1NC(=O)COC(=O)c1cnccn1 -18.2% [at 0.005 µM, 100% = signal doubled over neutral wells], CCOc1ncccc1C(=O)NCc1cccc(OC)c1 -19.1% [at 0.0016 µM, 100% = signal doubled over neutral wells], COc1cccc(CNC(=O)c2cccnc2Sc2ccccc2)c1 -18.8% [at 0.0016 µM, 100% = signal doubled over neutral wells], CCOc1ccc(CCNC(=O)COC(=O)c2nccnc2N)cc1OCC 16.3% [at 0.42 µM, 100% = signal doubled over neutral wells], C/C(Cl)=C\Cn1c(N2CCCC2)nc2c1c(=O)[nH]c(=O)n2C -16.5% [at 0.0016 µM, 100% = signal doubled over neutral wells], COc1ccc(NC(=O)Cc2c(SC)c3ccccc3n2Cc2ccccc2)cc1 28.7% [at 1.2 µM, 100% = signal doubled over neutral wells], CCCCC(=O)N(C)c1c(CC)nc2c(OCc3ccc(C(F)(F)F)cc3)cccn12 -15.2%, CCc1nc2c(OCc3ccccc3C(=O)OC)cccn2c1N(C)C(=O)c1ccncc1 -29.4%, C[C@@H]1CN([C@H](C)CO)S(=O)(=O)c2ccc(-c3ccc(C#N)cc3)cc2O[C@H]1CN(C)C 15.6% [at 0.046 µM, 100% = signal doubled over neutral wells], C[C@H]1CN([C@@H](C)CO)C(=O)c2ccccc2-c2ccccc2CO[C@@H]1CN(C)Cc1cccc(C(F)(F)F)c1 -39% [at 11 µM, 100% = signal doubled over neutral wells], COCC(=O)N(C)C[C@H]1Oc2cc(Br)ccc2S(=O)(=O)N([C@H](C)CO)C[C@H]1C -5.77% [at 0.046 µM, 100% = signal doubled over neutral wells], C[C@@H]1CN([C@H](C)CO)C(=O)c2cc(C#CCN(C)C)cnc2O[C@H]1CN(C)S(=O)(=O)c1cn(C)cn1 31.4% [at 0.015 µM, 100% = signal doubled over neutral wells], C[C@@H]1CN([C@H](C)CO)C(=O)c2cc(C#CCc3ccccc3)cnc2O[C@H]1CN(C)C(=O)C1CCC1 25.2% [at 0.015 µM, 100% = signal doubled over neutral wells], C[C@H](CO)N1C[C@H](C)[C@@H](CN(C)C(=O)CC2CC2)Oc2cc(C#CC(C)(C)O)ccc2S1(=O)=O 36.4% [at 0.046 µM, 100% = signal doubled over neutral wells], C[C@H]1CN([C@@H](C)CO)C(=O)c2ccccc2-c2ccccc2CO[C@@H]1CN(C)Cc1ccc(Cl)c(Cl)c1 -38.4% [at 3.8 µM, 100% = signal doubled over neutral wells], C[C@@H]1CN([C@@H](C)CO)C(=O)c2cccc(NC(=O)Nc3ccc(C(F)(F)F)cc3)c2O[C@H]1CN(C)Cc1ccc(Cl)c(Cl)c1 -26.5% [at 11 µM, 100% = signal doubled over neutral wells]
